In ChEMBL document CHEMBL3988442, “University of Dundee, Small-Polar-MMV Screening Library” (2021):
The campaign covered roughly 48,000 compounds. About 13,000 (27%) showed an effect of 50% or more. This is one part of the list.

Test system: Wolbachia pipientis
Assay: Anti-Wolbachia Cell-Based Screen
Type: functional
Design: scale not given: in the data most compounds retested in dose-response had high values
Details: 5 µM

| SMILES | Percent Effect [%] |
| --- | --- |
| COCC1N(C(=O)c2ccc3c(c2)OCCCO3)[C@H]2CC[C@]1(O)CC2 (stereo not given in full) | 106.3 |
| CN(C)[C@@H]1CO[C@H](CNC(=O)C2CCCC2)[C@H]1O | -8.236 |
| Cn1nc(Cn2cccn2)c2c1CN(C1CCOC1)C2.O=C(O)C(F)(F)F (stereo not given) | -10.84 |
| CN(Cc1nc(-c2ccccc2)no1)Cc1cnc(N2CCOCC2)s1 | 97.7 |
| Cc1nc(NCc2noc(C3CCCO3)n2)c2ccsc2n1 (stereo not given) | 190.8 |
| Cc1ccnc(CC(C)N(C)c2cc(C3CCNCC3)nc(C)n2)c1 (stereo not given) | 6.994 |
| Cc1nc(C)c(CN2CCOC(Cc3ccccc3Cl)C2)nc1C (stereo not given) | -25.93 |
| CC(=O)N1CCN(c2cc(-n3cnc(C)c3C)nc(C)n2)CC1 | -7.107 |
| COCCCN1C(=O)CC[C@H]2CN(c3cc(C(N)=O)ccn3)CC[C@H]21 | -7.921 |
| CC(C)C(=O)NCCNC(=O)C12CCC(=O)N1c1cc(Cl)ccc1S2 (stereo not given) | -7.313 |
| Cc1cnc(N2CCC3(CC2)CCN(c2cncnc2)C3=O)nc1 | -8.08 |
| Cn1cc(C(=O)CC2CCCN2C(=O)c2cncc3ccccc23)cn1 (stereo not given) | 0.2394 |
| CC(C)(C)OC(=O)N1CCCCC1C(=O)NCc1cc[nH]n1 (stereo not given) | -6.483 |
| O=c1[nH][nH]cc1-c1ccnc(NCCN2CCCC2)n1 | -6.447 |
| CCN(C(C)=O)C1CCN(c2nccc(CCC(F)(F)F)n2)C1 (stereo not given) | -1.785 |
| CS(=O)(=O)N1CCC2(CC1)CC(NCC1CC1)c1ccccc12.O=C(O)C(F)(F)F (stereo not given) | 107.6 |
| Cc1noc([C@@]23CCO[C@@H]2CCN(CC2CCOCC2)C3)n1.O=C(O)C(F)(F)F | -22.2 |
| O=C(NC1(c2nnn(CC3CC3)n2)CCCC1)c1ccccc1 | -31.69 |
| COc1ccc(CC(=O)N2CCCC2Cn2cccn2)cc1F (stereo not given) | 2.407 |
| Cc1cnn(CC2CN(Cc3nc4ccccc4c(=O)[nH]3)CCO2)c1 (stereo not given) | 128.5 |
| Cc1noc([C@H]2C[C@H]3OCC[C@H]3N(S(C)(=O)=O)C2)n1 | 101.7 |
| Cc1nn(C)c2c(N(C)Cc3cccs3)nc(C3CC3)nc12 | 84.71 |
| c1cn(CCn2cnnc2)c(-c2cc3n(n2)CCCNC3)n1 | -4.741 |
| CC(C)C(NC(=O)Cc1ccccc1)C(=O)NCc1ccc(O)nc1 (stereo not given) | 106 |
| COCCN1CC2(CCOCC2)c2cc(NC(=O)C3CC=CC3)ccc21.O=C(O)C(F)(F)F | 98.06 |

| SMILES | Percent Effect [%] |
| --- | --- |
| CCc1nc(C)c(C2CC(=O)Nc3c2c(-c2cccnc2)nn3C)[nH]1 (stereo not given) | 10.2 |
| O=c1cc(-c2ccncc2)nc(-c2ccc(CN3CC[C@H](O)C3)cc2)[nH]1 | 9.166 |
| COc1ccc(-n2ccc(C(=O)NCCN3CCC(C)CC3)n2)cc1 | 99.65 |
| C/C(NC(=O)c1ccccn1)=C1\C(=O)C[C@@H]2[C@H]1C2(C)C | 103 |
| COC(=O)CC(c1ccccc1)c1oc(C)cc(=O)c1O (stereo not given) | 9.59 |
| Cc1nc(C)n(C2CCCN(C(=O)CCc3ccncc3)C2)n1 (stereo not given) | 4.522 |
| Cc1cc(NC(=O)N2CCN(c3nc(C)c(C)s3)CC2)no1 | -7.587 |
| Cc1cc(N2CCN(Cc3ccc(C)o3)CC2)cc(C)n1 | 4.051 |
| CCc1csc(C2CCCN(C(=O)c3ccc(OC)nn3)C2)n1 (stereo not given) | 3.799 |
| CCNC(=O)[C@@H]1C[C@H](N)CN1c1cc(CC)nc(N(C)C)n1 | 116.6 |
| c1cc(-c2c[nH]nc2C2CCCCC2)nc(N2CCCCCC2)n1 | 78.4 |
| COc1ccc2c(c1)CN(Cc1ccco1)C(=O)CCN2CC(C)(C)O | 126.9 |
| CCN(CC(=O)NC(C)C)S(=O)(=O)N1CCCCCC1 | 9.147 |
| Cc1nc(CN2CCC(CNC(=O)Nc3ccccc3)CC2)oc1C | -9.889 |
| CCC(C)NC(=O)c1cncc(Br)c1 (stereo not given) | 12.99 |
| Cc1cc(=O)[nH]cc1C(=O)N1CCN(C)c2ccccc2C1 | 99.2 |
| CCc1nccn1C1CCCN(C(=O)c2ccc3[nH]c(=O)[nH]c3c2)C1 (stereo not given) | 0.4559 |
| c1ccn2c(C3CCCN(c4ncnc5c4CCNC5)C3)nnc2c1 (stereo not given) | -4.904 |
| CN(C(=O)Cc1coc(-c2cccs2)n1)C1(C#N)CCC1 | 3.793 |
| O=C(NCCNc1cnccn1)N1CCCC(N2CCCC2)C1 (stereo not given) | 106 |
| Nc1ccnc(N2CCC(CCc3ccccc3)(C(=O)O)CC2)n1 | -1.622 |
| COC(=O)N1CCCC(NC(=O)NCc2ccc(C)nc2)C1 (stereo not given) | 12.17 |
| O=C(c1ccc2c(c1)OCCCO2)N1CCCCC1C1OCCO1 (stereo not given) | -8.172 |
| O=C(O)CCc1cccc(C2CCCN2Cc2ccc(F)c(F)c2)n1 (stereo not given) | -6.193 |
| N#CC1(NC(=O)c2nccc3ccccc23)CCC2(CC1)OCCO2 | 0.4939 |

| SMILES | Percent Effect [%] |
| --- | --- |
| CC(NCCN1CCN(C(=O)C2CCCC2)CC1)c1cnn(C)c1 (stereo not given) | 3.842 |
| O=C(CN1CCS(=O)(=O)CC1)NC1CCCCc2ccccc21 (stereo not given) | -11.03 |
| Cc1nn(C)c2cnn(CC(=O)NCCc3ccccc3)c12 | -4.573 |
| Cc1cnn(CC2CCCN2CC(=O)Nc2nncs2)c1 (stereo not given) | 1.96 |
| COc1ccc(CN2CCC3(CC2)C(C(=O)O)CC(=O)N3C)cc1Cl (stereo not given) | 2.306 |
| CCN(Cc1nccn1C)C(=O)c1ccc(NCc2ccccc2)nc1 | -22.31 |
| CN(Cc1nc2ccccc2[nH]1)C(=O)CN(C)c1ccc(Cl)cn1 | 9.224 |
| Cn1ccc(C(=O)N2CCOC(c3ccccc3)C2)cc1=O (stereo not given) | -8.227 |
| COc1c(C2CCCN2CC(=O)Nc2cc(C)no2)c(C)nn1C (stereo not given) | -8.496 |
| Cc1ccc(-c2ccnc(NC(C)c3n[nH]c(C)n3)n2)c(C)n1 (stereo not given) | -0.9271 |
| O=C(C1CCCCO1)N1CCc2ncnc(NCCO)c2CC1 (stereo not given) | -13.54 |
| COc1cccc(CNC[C@H]2COCc3nc4cccnc4n32)n1 | -3.627 |
| CC1N(c2cnn(C)c2)C(=O)COC12CCN(CC1CC1)CC2.O=C(O)C(F)(F)F (stereo not given) | 102.9 |
| Cc1nc(-c2ccncc2)nc(N(C)CCc2ccncc2)c1C | 0.9394 |
| CN1CCOCC12CCN(Cc1ccoc1)CC2.O=C(O)C(F)(F)F.O=C(O)C(F)(F)F | 109 |
| Cc1ccc(Nc2nccc(C3CN(CC(N)=O)C3)n2)nc1 | -11.37 |
| Cc1nnc([C@@]23CCO[C@@H]2CCN(Cc2scnc2C)C3)o1 | 102.2 |
| Cn1c(Cl)cnc1CN1CCCC1c1ccc2c(c1)OCCO2 (stereo not given) | -20.61 |
| COc1ccccc1[C@@H]1CN(Cc2ccncc2)C[C@H]1C(=O)O | -10.92 |
| O=C(NCC1(O)COCCN(Cc2cccc(O)c2)C1)c1cscn1 (stereo not given) | 117.5 |
| CCN(CC)C(=O)Nc1ccc(N2CCSCC2)cc1C | -12.7 |
| COc1ccc(NC(=O)Cn2nc(C)c(C)cc2=O)cc1OC | -16.79 |
| O=C(CCN1CCCN(c2nccs2)CC1)NCC1CCCCC1 | -7.888 |
| FC(F)(F)c1nc(NC2CCCC2)c2ccccc2n1 | 1.763 |
| N#Cc1ccc(NCCCOCC2CCCO2)c(F)c1 (stereo not given) | -11.95 |

| SMILES | Percent Effect [%] |
| --- | --- |
| O=C(O)C(F)(F)F.O=C(O)C(F)(F)F.c1cnc(N2CCC3(CCN(CC4CC4)CC3)CC2)nc1 | -4.913 |
| Cc1nn(C)c(C)c1-c1ccc(=O)n(C(C)C(=O)NC(C)(C)C)n1 (stereo not given) | 122.1 |
| Cc1noc(C)c1CCCNC(=O)Nc1cccc([S+](C)[O-])c1 (stereo not given) | -8.91 |
| CCN(CCn1cccn1)Cc1nc(-c2ccc(F)cc2)oc1C | 16.6 |
| CN1C[C@H]2CN(Cc3cccc(OC(F)(F)F)c3)CCN2C1=O | -0.9762 |
| CC(=O)N1C[C@@H](c2ccsc2)[C@@H]2CN(CC3CCCCC3)CC[C@@H]21 | 84.31 |
| CC(C)(C)C(=O)N1CC(=O)N(Cc2ccco2)CC(O)C1 (stereo not given) | 96.28 |
| Cc1cccc(C(=O)N(C)CC(=O)N2CCCC2)c1C | 11.26 |
| Cc1ccc(CN(C)C(=O)CN2CCCC2c2cnn(C)c2)cc1 (stereo not given) | -7.848 |
| CN(C)Cc1ccnc(C2CN(Cc3nccs3)CCO2)n1 (stereo not given) | 100.5 |
| CC(C)N(C)Cc1nnc2n1CCCN(S(=O)(=O)C1CC1)C2.O=C(O)C(F)(F)F | -4.148 |
| COc1ccc(OCC(=O)n2nc(C)c(C)c2C)cc1 | 7.668 |
| c1cc(CNCC2Cn3nncc3CO2)ccn1 (stereo not given) | 7.838 |
| O=C1CC(c2ncc(-c3ccc4c(c3)OCCO4)[nH]2)CN1C1CC1 (stereo not given) | -4.884 |
| O=C(O)C(F)(F)F.c1ccc(OC2COC3(CCN(Cc4ccccn4)CC3)C2)cc1 (stereo not given) | -3.872 |
| CC(C)Oc1cc(N2CC[C@@H](N3CCOCC3)[C@H](O)C2)nc(N)n1 | -17.76 |
| O=C(NC1CC1)c1cc2c(s1)CCN2C(=O)C1CC1 | 91.55 |
| COc1ccc2c(c1)CCCN(C(=O)NCC1CCCO1)C2 (stereo not given) | 114.2 |
| c1ccc(CCN2CCOC(CNc3cccnn3)C2)nc1 (stereo not given) | 95.59 |
| CC(C)(C)OC(=O)NCCC(=O)N(CCC#N)Cc1ccco1 | 11.1 |
| CCc1nc(N)nc(NCCC(=O)NC2CCCCC2)c1C | 10.22 |
| Cc1cccc(CN2CC3(CCN(Cc4ccco4)CC3)OCC2=O)n1.O=C(O)C(F)(F)F.O=C(O)C(F)(F)F | 121.1 |
| CCCOCC(=O)N1CCCN(Cc2csc(CC)n2)CC1 | 2.804 |
| CCS(=O)(=O)c1ccc(N2CCC(NC(=O)c3cnn(C)c3)CC2)cc1 | 0.7528 |
| CSCCC(=O)N(C/C=C/c1ccccc1)CCO | -21.61 |
